Compounds without any hit were thinned out: in the full panel of roughly 79,000, 15% have a hit. Values without a mark were called inactive. Calls of active or inactive are those of the source. No stated cut-off is given here; in the data, active means growth inhibition above about 70%; inactive means the rest. Where a SMILES comes first, the peptide text is derived from it. The star is where a group is joined. Boc = CC(C)(C)OC(=O)*; OBn = c1ccc(CO*)cc1; tBu = CC(C)(C)*
Columns and labels:
[1] = NCI Yeast Anticancer Drug Screen. Data for the rad50 strain (AID 155);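 further: 0% = growth of vehicle-only cultures of the same strain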; conditions: S. cerevisiae rad50 strain growth inhibition; at 50.0 µM; stronger effect = higher value
Procedure, shortened: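 Readout: growth inhibition relative to vehicle-treated cultures. Compound exposure was carried out in a genetically defined yeast strain deficient in DNA damage repair.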

[2] = NCI Yeast Anticancer Drug Screen. Data for the mec2-1 strain (AID 157); conditions: S. cerevisiae mec2-1 strain, at 50.0 µM, stronger effect = higher value
Procedure, shortened: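 Readout is yeast growth inhibition, normalised to vehicle-treated controls, in the mec2-1 strain exposed to compound.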

[3] = NCI Yeast Anticancer Drug Screen. Data for the sgs1 mgt1 strain (AID 161);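 further: 0% = growth of cultures given vehicle only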; conditions: S. cerevisiae sgs1 mgt1 strain, at 50.0 µM, stronger effect = higher value
Procedure, shortened: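 Yeast cells carrying a defined DNA-repair defect were exposed to test compounds. Growth inhibition was measured relative to vehicle-treated controls.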

[4] = NCI Yeast Anticancer Drug Screen. Data for the cln2 rad14 strain (AID 165);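 further: 0% = growth equal to vehicle treated cultures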; conditions: S. cerevisiae cln2 rad14 strain, at 50.0 µM, stronger effect = higher value
Procedure, shortened: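 Relative to vehicle controls, growth inhibition of compound-treated cln2 rad14 yeast was recorded.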

[5] = NCI Yeast Anticancer Drug Screen. Data for the bub3 strain (AID 167); conditions: S. cerevisiae bub3 mutant strain, at 50.0 µM, stronger effect = higher value
Procedure, shortened: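 Readout: yeast growth inhibition, expressed relative to vehicle-only wells. The test organism is a mutant strain from a panel with lesions in DNA repair or checkpoint genes.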

[6] = NCI Yeast Anticancer Drug Screen. Data for the mlh1 rad18 strain (AID 175); conditions: S. cerevisiae mlh1 rad18 strain growth inhibition; at 50.0 µM; stronger effect = higher value
Procedure, shortened: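 Test agents were incubated with a yeast strain of defined genotype (DNA damage repair defect). Inhibition of growth was derived by comparison with vehicle-exposed cultures.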

Compound	growth inhibition [1]	growth inhibition [2]	growth inhibition [3]	growth inhibition [4]	growth inhibition [5]	growth inhibition [6]
C=CC(CO)N(CC)CC (stereo unspecified)	9.55%	8.7%	7.25%	13.3%	1.8%	11.3%
CCCCCCCCCCCCCCCCCCCCCCC	-30.4%	-15.1%	-21.9%	4.8%	-17.2%	-18.4%
CN(C)/C=C/c1ccnc2c1C(=O)c1ccccc1C2=O	83.7% (active)	90.5% (active)	73.3% (active)	67.8%	75.5% (active)	92.7% (active)
O=C(Cl)CN1C(=O)c2ccccc2C1=O	-12.1%	-24%	-14.5%	-14.3%	-12.3%	-0.25%
Cc1ccc(O)c(Cc2cc(C)cc(Cc3cc(C)ccc3O)c2O)c1	30.2%	-7.85%	15.2%	36.9%	-2.85%	42.4%
C1CCC(CN2CCN(CC3CCCCO3)CC2)OC1 (stereo unspecified)	-2.4%	-11.5%	-1.05%	-41.8%	0.25%	3.05%
Cc1cc2nnn(-c3ncccc3[N+](=O)[O-])c2cc1C	5%	5.85%	-5.2%	17.8%	9.8%	19.4%
CCOC/N=C(/N)NC#N	25.6%	2.35%	10.8%	13.1%	-3.4%	33.1%
CCOc1cc(=O)cc2n(-c3cc(OCC)c(OC)c(OCC)c3)c3ccccc3nc1-2	38%	11.7%	23.6%	21.9%	-1.4%	-1.2%
CSc1nc(=O)cc(N)n1C	1.65%	-1.55%	9.55%	-23.7%	-7.2%	7.9%
Nc1nnc2nc(C(C(=O)c3cccc(O)c3)c3nc4nnc(N)n4[nH]c3=O)c(=O)[nH]n12	8.65%	0%	-7.05%	4.7%	1.2%	1.05%
O=C(OCC(F)(F)C(F)(F)C(F)(F)C(F)(F)C(F)(F)C(F)F)OCC(F)(F)C(F)(F)C(F)(F)C(F)(F)C(F)(F)C(F)F	0.1%	9.05%	-5.45%	-3.65%	-0.6%	0.95%
O=C(Nc1ncnc2c1ncn2C1CCC(CO)O1)c1ccccc1 (stereo unspecified)	-1.35%	2.15%	3.7%	7.45%	14%	16.9%
COc1ccc(/C=C2\CCC(Cc3ccccc3)(CN(C)C)C2=O)cc1 (stereo unspecified)	19.6%	-15.3%	25.3%	3.7%	-11.8%	-72.4%
COc1cc(C=O)cc(O)c1O	11.8%	3.05%	-10.6%	-19.2%	-1.9%	-0.6%
Nc1nc(C2CCCCC2)cs1	54.2%	29.8%	31.1%	16.1%	14.9%	20.4%
Cc1cccc(Cl)c1NC(=O)Nc1ccc(Cl)cc1C(=O)c1ccccc1	5.5%	-4.1%	6.75%	4.2%	7.45%	-9.6%
CCC(=O)OC1(C(=O)OC)CCN(C)CC1	9.5%	2.95%	-0.9%	15.2%	17.8%	10.4%
ClC1CC/C=C\CC/C=C/CCC1Cl (stereo unspecified)	55.7%	48.1%	22.1%	32%	29.2%	41.3%
CC(OC(C)(C)C)C(NC(=O)C(N)CCCCNC(=O)OC(C)(C)C)C(=O)NC(Cc1ccccc1)C(=O)O (stereo unspecified) (H-Lys(Boc)-Thr(tBu)-Phe-OH; configuration not given here)	-37.3%	-11.6%	-39.4%	-14.8%	-5%	-15%
CC1(c2cccc3ccccc23)OC(=O)c2cccc(F)c21 (stereo unspecified)	-10.9%	-7.1%	-16.1%	23.4%	7.6%	0.55%

Compound	growth inhibition [1]	growth inhibition [2]	growth inhibition [3]	growth inhibition [4]	growth inhibition [5]	growth inhibition [6]
O=c1[nH]nc(SCc2ccccc2)c2nncn12	2.45%	3.1%	6.35%	23.4%	6.55%	20.1%
COc1ccc(CC(NC(=O)OCc2ccccc2)C(=O)NC2C(CO)OC(n3cnc4c(N)ncnc43)C2O)cc1 (stereo unspecified)	25.8%	-6%	10.2%	2.15%	-0.75%	-1.75%
CCOC(=O)c1cnc2c(ccc3ncccc32)c1Cl	-13.9%	-7.45%	15.8%	25.2%	7%	27.1%
O=C1c2ccccc2C(=O)c2c(NCCNC(=O)C3CCCN3)ccc(NCCNC(=O)C3CCCN3)c21 (stereo unspecified)	-1.25%	-11.7%	21.8%	3.4%	-3.7%	-85.5%
O=C(O)c1ccc(C(=O)c2ccccc2C(=O)O)cc1C(=O)O	-8.75%	5%	-44%	43.3%	-23.1%	-24.8%
C1CCC2C(C1)CCCC2NC1=NCCO1 (stereo unspecified)	1.75%	-23.7%	7.85%	12.8%	-1.1%	12.3%
COc1ccc(-n2c(=O)c(N=Nc3ccccc3Cl)c(O)n(-c3ccccc3OC)c2=S)cc1	22.4%	4.65%	33.2%	-33.1%	2.2%	3.2%
CC(C)CC(NC(=O)OC(C)(C)C)C(=O)NC(CC(=O)OCc1ccccc1)C(=O)OCc1ccccc1 (stereo not drawn) (Boc-Leu-Asp(OBn)-OBn; configuration not given here)	26.3%	-7.25%	15.5%	2.2%	15.8%	33.5%
Nc1nc(=O)n(CCCCCCc2ccccc2)cc1-c1ccc(Cl)c(Cl)c1	-4.75%	-8.95%	8%	83.7% (active)	3.65%	0.45%
COc1ccc(NC(=O)Nc2cccc(Cl)c2C)c(OC)c1	-0.9%	9.3%	32.8%	-3.15%	9.85%	5.6%
CN(NC1=NCCO1)c1ccc2ccccc2c1	-46.3%	-22.4%	-15.8%	-23.5%	-21.4%	-46.1%
O=C1S/C(=C2\C(=O)N(CN3CCCCC3)c3ccccc32)C(=O)N1CN1CCCCC1	26.6%	-13.1%	-3.85%	4.65%	-1.1%	31.1%
O=C1c2ccccc2-c2nnsc21	-20.7%	-14.4%	2.3%	-12.6%	-6.2%	19.5%
O=c1[nH]cnc2c1sc(=S)n2-c1ccccc1	7.15%	-10.5%	10.2%	6.7%	-12.3%	-2.4%
CCOC(=O)c1cnc(=O)n(Cc2ccccc2)c1N	-1.25%	0.65%	10.9%	0.45%	0.35%	-8.15%
Cc1c(F)cccc1NC(=O)OC(C)C	18.2%	-5.15%	-0.7%	-50.8%	12.8%	5.1%
O=C(CNOCc1ccccc1)OCc1ccccc1	25.5%	16.1%	2.65%	-6.8%	3.45%	19.4%
CCCCCCC(=O)/C=C/c1cccc(OCc2cccc(Cl)c2)c1	24.4%	16.8%	19.1%	16.8%	1.55%	4.65%
COc1ccc(/C=C/C(=O)c2sc(NC(=S)NC(=O)c3ccc(Cl)cc3)nc2C)cc1OC	16.2%	13.2%	28.6%	9.8%	-1.6%	7.2%
CC1OC(c2c(Cl)cccc2[N+](=O)[O-])OC1C (stereo unspecified)	3.5%	-9.2%	5.6%	0.5%	-7.6%	20%

— PubChem BioAssay (NCI)
